Measurements taken from PubChem BioAssay AID1259249 (Broad Institute, 2017).
Where “and” joins values, the source holds several entries; their conditions need not be identical. Equal entries are not always repeated. Hit rate of the full screen: of about 86,000 compounds, about 220 (0.26%) were called active. The sample as a whole holds a higher share of actives than the screen did. Unmarked numbers belong to inactive results.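 The calls were made as follows: active = mean growth activity at or below -80% and every replicate also at or below -80%; inconclusive = mean at or below -80% but some replicate above -80%; inactive = mean growth activity above -80%.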

Experiment: C. difficile growth inhibitors, primary screen, HTS (AID 1259249);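 also: 0% = DMSO wells and -100% = levofloxacin 16 µg/mL wells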
Details: Clostridium difficile clinical isolate growth, OD600, 24 h; stronger effect = lower value; screened at 16 µg/mL (by protocol)
`COc1ccc(CN(C)C[C@H]2OCc3cn(nn3)CCCC(=O)N([C@@H](C)CO)C[C@@H]2C)cc1` showed a growth activity, negative = inhibition of -0.425%.
Compound `COc1ccc2c3c(n(C)c2c1)[C@H](CO)N(C(=O)c1ccncc1)CC31CCN(CC2CC2)CC1` has a growth activity, negative = inhibition of -4.02%.
Work on `O=C(Cc1cccnc1)N1CC(=O)N2[C@@H](CO)[C@H](c3ccc(C#CC4CC4)cc3)[C@@H]2C1` yielded a growth activity, negative = inhibition of -8.63%.
In the case of `COc1cccc(NC(=O)N(C)C[C@@H]2Oc3ncc(Br)cc3C(=O)N([C@@H](C)CO)C[C@H]2C)c1`, the growth activity, negative = inhibition was 4.14%.
`COc1ccc2c3c([nH]c2c1)[C@H](CO)N(C(=O)Nc1ccc(F)cc1)CC31CN(S(=O)(=O)c2cccc(F)c2)C1` showed a growth activity, negative = inhibition of 0.0849%.
`O=C(CN1CCOCC1)NCC[C@@H]1CC[C@@H](NC(=O)Nc2ccccc2)[C@H](CO)O1` showed a growth activity, negative = inhibition of 0.549%.
In the case of `CCCNC(=O)C[C@H]1C[C@H]2c3cc(NC(=O)NC4CCCCC4)ccc3O[C@H]2[C@H](CO)O1`, the growth activity, negative = inhibition was -4.2%.
For `O=C(C1CCCCC1)N1C[C@@H]2N[C@H](C1)C2c1ccc(-c2cccc(F)c2)cc1` (stereo partly specified), the growth activity, negative = inhibition was 56.1% and 10.9%.
Compound `O=C(C1CCC1)N1C[C@H]2[C@@H](c3ccccc31)[C@H](CO)N2C(=O)Nc1cccc(F)c1` has a growth activity, negative = inhibition of -2.73%.
Work on `O=C(Nc1ccc(F)cc1)N1C[C@@H]2[C@H](c3ccccc31)[C@H](CO)N2Cc1ccccc1` yielded a growth activity, negative = inhibition of 3.9%.
For `Cc1cccc(-c2ccc(C3[C@@H]4CN(C(=O)Nc5ccc(C(F)(F)F)cc5)C[C@H]3N4)cc2)c1` (stereo partly specified), the growth activity, negative = inhibition was -94.2% (active) and -85.7% (active).
For `CNC(=O)C[C@H]1CC[C@H]2[C@H](COc3ccc(NC(=O)Nc4ccc(F)cc4)cc3C(=O)N2C)O1`, the growth activity, negative = inhibition was -3.32%.
Work on `CC(=O)N1CC[C@@H]2[C@H](CO)Nc3ccc(C#Cc4ccccc4F)cc3[C@@H]21` yielded a growth activity, negative = inhibition of -13.8%.
In the case of `COc1cccc(NC(=O)N(C)C[C@H]2Oc3cc(/C=C/c4ccccc4)ccc3S(=O)(=O)N([C@H](C)CO)C[C@@H]2C)c1`, the growth activity, negative = inhibition was 5.84%.
For `Cc1ccc(-c2ccc3c(c2)O[C@H](CN(C)C(=O)CC2CC2)[C@@H](C)CN([C@H](C)CO)S3(=O)=O)cc1`, the growth activity, negative = inhibition was 3.19%.
Work on `CN1C(=O)c2cc(NC(=O)C3CC3)ccc2OC[C@@H]2O[C@H](CC(=O)NCC3CCCCC3)CC[C@@H]21` yielded a growth activity, negative = inhibition of -3.31%.
With `COc1ccc2c3c([nH]c2c1)[C@@H](CO)N(C(=O)c1ccccc1)CC31CCN(Cc2cccnc2)CC1` the growth activity, negative = inhibition was 3.57%.
With `C/C=C/c1ccc([C@@H]2[C@@H](CO)N(C(=O)c3ccccc3)C23CN(C(C)=O)C3)cc1` the growth activity, negative = inhibition was -2.56%.
`COc1ccc2c3c(n(C)c2c1)[C@H](CO)N(CC1CC1)CC31CCN(C(=O)c2ccccc2)CC1` gave a growth activity, negative = inhibition of 22.3%.
With `CO[C@H]1CN(C)C(=O)c2cc(NS(=O)(=O)c3ccccc3C)ccc2OC[C@@H](C)NC[C@@H]1C` the growth activity, negative = inhibition was -1.27%.
For `CCCc1cn(CC[C@@H]2CC[C@@H](NC(=O)C3CC3)[C@H](CO)O2)nn1`, the growth activity, negative = inhibition was -2.37%.
`O=C(NCC[C@H]1CC[C@H](NS(=O)(=O)c2cccc(F)c2)[C@H](CO)O1)C1CCCCC1` gave a growth activity, negative = inhibition of -5.15%.
Compound `C/C=C/c1ccc([C@@H]2[C@H](CO)N(CCC(F)(F)F)C23CN(C(=O)CC)C3)cc1` has a growth activity, negative = inhibition of 8.71%.
`O=C(C1CCC1)N1CC(=O)N2[C@@H](CO)[C@@H](c3ccc(C#Cc4cccc(F)c4)cc3)[C@@H]2C1` gave a growth activity, negative = inhibition of -12.4%.
`C[C@@H]1CCCCO[C@H](CN(C)Cc2ccc(C(F)(F)F)cc2)[C@H](C)CN([C@@H](C)CO)C(=O)c2cc(N(C)C)ccc2O1` gave a growth activity, negative = inhibition of 3.85%.
`C[C@@H]1CN([C@@H](C)CO)C(=O)c2cc(NC(=O)Nc3ccc4c(c3)OCO4)ccc2O[C@@H](C)CCCCO[C@H]1CN(C)C(=O)Nc1ccc(C(F)(F)F)cc1` showed a growth activity, negative = inhibition of 3.76%.
In the case of `CC(C)C#Cc1ccc2c(c1)O[C@@H](CN(C)C(=O)Nc1ccccc1)[C@H](C)CN([C@H](C)CO)S2(=O)=O`, the growth activity, negative = inhibition was 3.59%.
For `C[C@@H]1CCCCO[C@@H](CN(C)C(=O)CCC(F)(F)F)[C@H](C)CN([C@@H](C)CO)C(=O)c2cc(NC(=O)CCCN(C)C)ccc2O1`, the growth activity, negative = inhibition was 2.21%.
With `CN1CCN(C(=O)C[C@H]2CC[C@H]3[C@@H](COC[C@H](O)CN3CC3CCOCC3)O2)CC1` the growth activity, negative = inhibition was -4.46% and 6.12%.
Compound `COc1ccc2c3c([nH]c2c1)[C@H](CO)N(Cc1nccs1)CC31CCN(C(=O)C2CCC2)CC1` has a growth activity, negative = inhibition of -4.33%.
`C[C@@H]1CCCCO[C@@H](CN(C)C(=O)Nc2ccc3c(c2)OCO3)[C@H](C)CN([C@H](C)CO)C(=O)c2cc(NC(=O)CCCN(C)C)ccc2O1` showed a growth activity, negative = inhibition of 5.23%.
In the case of `CO[C@H]1CN(C)C(=O)c2ccc(NC(=O)Nc3ccc(F)cc3)cc2OC[C@@H](C)NC[C@H]1C`, the growth activity, negative = inhibition was 0.388%.
In the case of `O=C(C[C@@H]1CC[C@@H](NC(=O)C2CCOCC2)[C@H](CO)O1)NCC1CC1`, the growth activity, negative = inhibition was 1.16%.
With `C/C=C/c1ccc([C@@H]2[C@H](CO)N(C(=O)c3cnccn3)C23CN(C(C)=O)C3)cc1` the growth activity, negative = inhibition was 2.93%.
With `C[C@@H]1CN([C@@H](C)CO)S(=O)(=O)c2ccc(/C=C/c3ccccc3)cc2O[C@H]1CN(C)C(=O)Nc1cc(F)ccc1F` the growth activity, negative = inhibition was 4.39%.
Work on `CC=Cc1ccc2n(c1=O)C[C@H]1[C@H](CO)[C@@H](C(=O)NC3CCCC3)[C@@H]2N1C(=O)c1cnccn1` (mixture of isomers) yielded a growth activity, negative = inhibition of 3.3%.
For `N#C[C@@H]1[C@H](c2ccc(-c3cccnc3)cc2)[C@H](CO)N1C(=O)C1CC1`, the growth activity, negative = inhibition was -3.1%.
`CN1c2ccc(-c3ccccc3F)cc2[C@H]2[C@H](CCN2C(=O)Nc2cc(F)ccc2F)[C@H]1CO` gave a growth activity, negative = inhibition of 38.2%.
`CO[C@H]1CN(C)C(=O)c2ccc(NC(=O)C3CCCC3)cc2OC[C@H](C)N(C(=O)CC2CC2)C[C@@H]1C` gave a growth activity, negative = inhibition of -4%.
With `COC(=O)C[C@H]1C[C@H]2c3cc(NC(=O)Nc4ccccc4F)ccc3O[C@H]2[C@H](CO)O1` the growth activity, negative = inhibition was 2.15%.
`COc1ccc(C#Cc2ccc([C@@H]3[C@H](CO)N4C(=O)CN(C(C)=O)C[C@@H]34)cc2)cc1` gave a growth activity, negative = inhibition of -6.73%.
